From PubChem
HT1080NT lethal – kills 2HG-producing HT-1080-NT fibrosarcoma cells; AID 686970; 360,000 compounds, 1.6% hits; Potency, µM (highest dose often 46.1 µM), usual class: cytotoxic; HT-1080-NT fibrosarcoma viability, CellTiter-Glo ATP luminescence, 48 h;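 further: NT is the 2HG producing partner of a matched IDH1 knockdown line; nearly all actives have a fitted effect of over 55% in size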
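HT-1080-NT fibrosarcoma cells (2HG-overproducing), 750 cells/well in RPMI with 5% FBS, dosed after 2 h and incubated 48 h at 37C. CellTiter-Glo luminescence normalized to DMSO and no-cell wells; concentration-response curves fitted and classed.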
TDP1 cell CPT – growth inhibition of DT40 Tdp1-/-;hTDP1 cells with camptothecin (screen for TDP1 inhibitors). chicken DT40 Tdp1-/-;hTDP1 cells + 20 nM CPT, ATP luminescence, 48 h. Potency, µM (titrated, usually from 46.2 µM), actives largely listed as inhibitors. 420,000 compounds, 12% hits. AID 686979; further: nearly all actives have a fitted effect of over 55% in size
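Cell growth measured by CellTiter-Glo luminescence after a minimum 48 h, 37 C compound exposure with 20 nM CPT in Tdp1-knockout DT40 cells stably expressing hTDP1, seeded 400/well; qHTS titration format.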
HT1080 IDH1KD tx – kills HT-1080 cells with IDH1 knockdown; HT-1080 IDH1 knockdown viability, ATP luminescence, 48 h; 360,000 compounds, 2% hits; Potency, µM (titrated, usually from 46.1 µM), hits mostly cytotoxic
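CellTiter-Glo luminescence after 48 h compound exposure at 37 degrees C of IDH1-knockdown HT-1080 cells in 5% FBS RPMI. %Activity scaled between DMSO wells and cell-free media wells, with curves fitted and assigned curve classes.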
IL-1B inflam inh – inhibitors of inflammasome signaling (IL-1 beta secretion) | 360,000 compounds, 4.7% hits | THP-1 LPS/ATP IL-1B secretion, AlphaLISA, 16 h; hits give low values | activity change, % at 57.5 µM | AID 743279; in the data active means activity change below about -50%; inconclusive means mostly about -30% to -49%
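THP-1 cells pretreated 1 hr with compounds (up to 57.5 uM final), then stimulated with LPS (250 ng/mL final) plus ATP (1.25 mM final); secreted IL-1B measured by AlphaLISA after 16 hr, decreased signal indicating inhibition.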
DT40 TDP1 no CPT – qHTS for Inhibitors of human tyrosyl-DNA phosphodiesterase 1 (TDP1): qHTS in cells in absence of CPT | Potency, µM (doses to about 46.2 µM), most hits filed as inhibitors | DT40 Tdp1-/- hTDP1 cells, no CPT, ATP luminescence, 48 h | 420,000 compounds, 15% hits; further: nearly all actives have a fitted effect of over 55% in size
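A cellular qHTS used chicken DT40 cells lacking endogenous Tdp1 but carrying stably transfected human TDP1. Compounds were applied without camptothecin, and cell growth kinetics were judged by ATP-dependent luminescence after ≥48 hr.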
Each line names hits and unclear results; the compound was inactive in the other large screens; ! = repeats disagree. This is a sample that favours compounds with a hit; in the whole collection about 19% have one here. Unless noted, the call rests on the fitted dose curve; in most records, active means well fitted curve in the direction sought with a large enough effect; inconclusive means small, poorly fitted or top-dose-only effect, or another doubt; inactive means no such curve, though single readings can be large; an effect the other way counts as inactive or inconclusive.

CCCn1ccc2c(OCC(=O)Nc3ccccc3OCC)cccc2c1=O	TDP1 cell CPT 20.6µM, DT40 TDP1 no CPT 11.6µM (no result: HT1080NT lethal, HT1080 IDH1KD tx, IL-1B inflam inh)
COC(=O)/C(=C(/F)Sc1cc(C)c(O)c(C)c1)C(F)(F)F	TDP1 cell CPT 10µM, HT1080 IDH1KD tx inconclusive, DT40 TDP1 no CPT 7.3µM
CCC(C(=O)NC1CCCC1)n1c(-c2ccccn2)nc2ccccc21 (stereo not drawn)	TDP1 cell CPT 7.31µM, DT40 TDP1 no CPT 8.2µM
Cc1ccnc(NS(=O)(=O)c2ccc(NC(=O)c3ccc([N+](=O)[O-])s3)cc2)n1	HT1080NT lethal inconclusive, TDP1 cell CPT inconclusive, HT1080 IDH1KD tx inconclusive, DT40 TDP1 no CPT inconclusive
Cc1ccc(NC(=O)C2(C)CCN2C(=O)Cc2ccccc2)cc1C (stereo not drawn)	TDP1 cell CPT inconclusive, DT40 TDP1 no CPT 16µM
COc1ccccc1Cc1c(-c2ccc(Cl)cc2)nc2c(C)cc(Br)cn12	HT1080NT lethal inconclusive, TDP1 cell CPT 6.5µM, HT1080 IDH1KD tx inconclusive, DT40 TDP1 no CPT 7.3µM
CN(C)CCCN(C(=O)COc1ccccc1)c1nc2cc3c(cc2s1)OCO3	none
C[C@]1(O)CC(=O)C=C[C@H]1Nc1ccccc1	HT1080NT lethal 21µM, TDP1 cell CPT inconclusive, HT1080 IDH1KD tx inconclusive, IL-1B inflam inh -104, DT40 TDP1 no CPT 18µM
CCN(C(=O)COC(=O)c1ccc(Cl)c(S(=O)(=O)N2CCCCC2)c1)C1CCS(=O)(=O)C1 (stereo not drawn)	none
COc1cccc(C(NC(C)=O)c2nc(-c3ccc4ccccc4c3)cs2)c1 (stereo not drawn)	HT1080NT lethal inconclusive, TDP1 cell CPT 18.4µM, HT1080 IDH1KD tx inconclusive, DT40 TDP1 no CPT inconclusive
C[C@]12CCC(=O)C=C1CC[C@@H]1[C@@H]2CC[C@@]2(C)[C@H]1CC[C@]2(O)C(=O)CO	TDP1 cell CPT inconclusive, DT40 TDP1 no CPT inconclusive
CCOC(=O)C1CCN(C(=O)c2ccc(OCC(=O)Nc3cccc(C(F)(F)F)c3)cc2)CC1	TDP1 cell CPT inconclusive, DT40 TDP1 no CPT inconclusive
S=C(NCc1ccc(Cl)cc1)Nc1ccncc1	HT1080NT lethal inconclusive, TDP1 cell CPT 8.2µM, DT40 TDP1 no CPT inconclusive
COc1ccc(N2CC(C(=O)N[C@H](C(=O)NC(C)c3ccccc3)C(C)C)CC2=O)cc1 (stereo partly drawn)	none
O=C(Nc1ccc(S(=O)(=O)N2CCCC2)cc1)C1CC(=O)N(c2ccccc2)C1 (stereo not drawn)	none
CCCCn1nc(C(=O)Oc2ccc3c(C)cc(=O)oc3c2)c2ccccc2c1=O	TDP1 cell CPT inconclusive, DT40 TDP1 no CPT inconclusive
c1cn(-c2ccnc(-c3ccc4c(c3)OCO4)n2)cn1	none (no result: HT1080NT lethal, HT1080 IDH1KD tx, IL-1B inflam inh)
CC(=O)c1cccc(NC(=O)CN2C(=O)NC(C)(C)C2=O)c1	none
COc1ccc(C(=O)Nc2ccc(NC(=O)c3cnccn3)cn2)cc1	none
Cc1ccccc1OCCN1C(=O)C(=O)c2cccc(C)c21	TDP1 cell CPT 1.3µM, DT40 TDP1 no CPT 0.92µM
Cc1ccc(SCc2nc(-c3ccncc3)no2)cc1	TDP1 cell CPT 5.8µM, DT40 TDP1 no CPT 13µM
CC(=O)c1cccc(Nc2c3c(nc4ccccc24)CCC3)c1	HT1080NT lethal 5.8µM, TDP1 cell CPT 2.1µM, HT1080 IDH1KD tx 2.6µM, DT40 TDP1 no CPT 2.1µM
c1ccc(COc2ncnc3c2ncn3CCCNCC(c2ccccc2)c2ccccc2)cc1	HT1080NT lethal 16.4µM, TDP1 cell CPT 25.9µM, HT1080 IDH1KD tx inconclusive, IL-1B inflam inh -93.8, DT40 TDP1 no CPT 16.4µM
COc1cccc(NC(=O)CC2C(=O)NC3CCCCC3N2C(=O)c2ccccc2)c1 (stereo not drawn)	none
Cc1cccc(NC(=O)c2cc(-c3cc(C)cc(C)c3O)n[nH]2)c1	HT1080NT lethal inconclusive, TDP1 cell CPT inconclusive, HT1080 IDH1KD tx inconclusive, IL-1B inflam inh -54, DT40 TDP1 no CPT inconclusive
O=C(O)c1cc(C(=O)O)cc(N2C(=O)CSC2=S)c1	none
COc1cc2cc(C#N)c(SCC(=O)Nc3cc(C)on3)nc2cc1OC	none
CCN(Cc1ccc(NC(C)=O)cc1)CC1CCCN(CCc2cccc(OC)c2)C1 (stereo not drawn)	TDP1 cell CPT inconclusive, DT40 TDP1 no CPT 20.6µM
Oc1ccc(/C=N/NC(=S)NC2CC3CCC2C3)cc1 (stereo not drawn)	HT1080NT lethal inconclusive, TDP1 cell CPT inconclusive, IL-1B inflam inh -66, DT40 TDP1 no CPT inconclusive
